ChEMBL document CHEMBL1961873, “Compounds: GSK PKIS; Assays: Nanosyn kinase panel” (2012)

Assays:
[1] = target: Sphingosine kinase 1 (Homo sapiens) (UniProt Q9NYA1); conditions: at 1 µM;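 further: mean SPHK1 inhibition value reported from the GSK PKIS kinase panel screen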
[2] = target: T1, Sphingosine kinase 2 (Homo sapiens) (UniProt Q9NRA0); conditions: at 0.1 µM
T1 sequence (whole entry): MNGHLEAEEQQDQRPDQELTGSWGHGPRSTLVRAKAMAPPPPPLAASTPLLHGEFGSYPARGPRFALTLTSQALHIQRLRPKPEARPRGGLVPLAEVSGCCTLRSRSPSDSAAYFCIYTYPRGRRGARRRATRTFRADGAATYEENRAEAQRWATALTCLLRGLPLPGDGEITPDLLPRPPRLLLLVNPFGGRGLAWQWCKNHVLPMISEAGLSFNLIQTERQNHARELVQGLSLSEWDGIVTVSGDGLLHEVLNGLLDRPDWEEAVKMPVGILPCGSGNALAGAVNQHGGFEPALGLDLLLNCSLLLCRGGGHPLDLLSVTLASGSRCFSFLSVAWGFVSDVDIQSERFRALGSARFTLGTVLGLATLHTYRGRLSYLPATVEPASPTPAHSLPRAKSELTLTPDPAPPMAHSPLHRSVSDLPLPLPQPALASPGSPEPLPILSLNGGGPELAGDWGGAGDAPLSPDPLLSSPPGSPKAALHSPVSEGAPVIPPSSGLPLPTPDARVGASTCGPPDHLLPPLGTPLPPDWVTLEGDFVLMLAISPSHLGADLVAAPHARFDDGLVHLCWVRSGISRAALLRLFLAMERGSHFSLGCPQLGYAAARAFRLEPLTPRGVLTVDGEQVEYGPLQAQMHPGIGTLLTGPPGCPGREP

[3] = target: T1, Sphingosine kinase 2 (Homo sapiens); conditions: at 1 µM
[4] = target: Casein kinase II subunit alpha (Homo sapiens) (UniProt P68400); conditions: at 0.1 µM
Casein kinase II subunit alpha (Homo sapiens), sequence (P68400 whole entry, looked up): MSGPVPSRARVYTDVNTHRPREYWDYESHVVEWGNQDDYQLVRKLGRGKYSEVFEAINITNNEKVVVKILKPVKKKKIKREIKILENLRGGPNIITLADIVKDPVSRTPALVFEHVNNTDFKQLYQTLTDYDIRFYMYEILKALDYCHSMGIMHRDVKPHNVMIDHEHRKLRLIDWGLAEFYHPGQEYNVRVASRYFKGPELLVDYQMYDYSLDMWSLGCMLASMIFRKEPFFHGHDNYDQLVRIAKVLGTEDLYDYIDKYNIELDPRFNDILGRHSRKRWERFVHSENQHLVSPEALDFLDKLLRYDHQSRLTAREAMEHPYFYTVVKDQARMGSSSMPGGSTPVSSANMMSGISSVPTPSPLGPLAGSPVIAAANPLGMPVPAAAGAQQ

[5] = target: Casein kinase II subunit alpha (Homo sapiens) (UniProt P68400); conditions: at 1 µM
[6] = target: T2, Inhibitor of nuclear factor kappa-B kinase subunit alpha (Homo sapiens) (UniProt O15111); conditions: at 0.1 µM
T2 sequence (whole entry): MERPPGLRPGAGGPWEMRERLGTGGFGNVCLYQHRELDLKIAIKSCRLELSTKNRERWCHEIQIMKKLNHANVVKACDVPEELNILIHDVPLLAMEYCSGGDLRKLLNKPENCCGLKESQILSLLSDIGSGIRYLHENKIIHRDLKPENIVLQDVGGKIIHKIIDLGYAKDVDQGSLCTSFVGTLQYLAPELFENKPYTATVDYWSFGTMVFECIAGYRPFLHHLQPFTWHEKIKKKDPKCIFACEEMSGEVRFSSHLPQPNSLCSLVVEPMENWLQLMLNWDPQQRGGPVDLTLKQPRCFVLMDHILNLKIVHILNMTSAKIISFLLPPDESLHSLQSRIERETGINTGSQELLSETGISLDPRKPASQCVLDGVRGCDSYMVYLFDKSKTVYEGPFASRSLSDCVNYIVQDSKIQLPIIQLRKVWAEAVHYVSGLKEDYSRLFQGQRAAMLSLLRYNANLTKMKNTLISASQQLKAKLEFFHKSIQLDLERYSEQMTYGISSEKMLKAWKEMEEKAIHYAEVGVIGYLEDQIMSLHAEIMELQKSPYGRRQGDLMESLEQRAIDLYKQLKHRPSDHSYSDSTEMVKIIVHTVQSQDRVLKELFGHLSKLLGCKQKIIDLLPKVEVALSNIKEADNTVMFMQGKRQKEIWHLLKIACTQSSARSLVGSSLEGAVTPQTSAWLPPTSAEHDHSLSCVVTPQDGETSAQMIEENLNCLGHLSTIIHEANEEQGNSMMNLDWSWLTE

[7] = target: T2, Inhibitor of nuclear factor kappa-B kinase subunit alpha (Homo sapiens); conditions: at 1 µM
[8] = target: T3, Inhibitor of nuclear factor kappa-B kinase subunit beta (Homo sapiens) (UniProt O14920); conditions: at 0.1 µM
T3 sequence (whole entry): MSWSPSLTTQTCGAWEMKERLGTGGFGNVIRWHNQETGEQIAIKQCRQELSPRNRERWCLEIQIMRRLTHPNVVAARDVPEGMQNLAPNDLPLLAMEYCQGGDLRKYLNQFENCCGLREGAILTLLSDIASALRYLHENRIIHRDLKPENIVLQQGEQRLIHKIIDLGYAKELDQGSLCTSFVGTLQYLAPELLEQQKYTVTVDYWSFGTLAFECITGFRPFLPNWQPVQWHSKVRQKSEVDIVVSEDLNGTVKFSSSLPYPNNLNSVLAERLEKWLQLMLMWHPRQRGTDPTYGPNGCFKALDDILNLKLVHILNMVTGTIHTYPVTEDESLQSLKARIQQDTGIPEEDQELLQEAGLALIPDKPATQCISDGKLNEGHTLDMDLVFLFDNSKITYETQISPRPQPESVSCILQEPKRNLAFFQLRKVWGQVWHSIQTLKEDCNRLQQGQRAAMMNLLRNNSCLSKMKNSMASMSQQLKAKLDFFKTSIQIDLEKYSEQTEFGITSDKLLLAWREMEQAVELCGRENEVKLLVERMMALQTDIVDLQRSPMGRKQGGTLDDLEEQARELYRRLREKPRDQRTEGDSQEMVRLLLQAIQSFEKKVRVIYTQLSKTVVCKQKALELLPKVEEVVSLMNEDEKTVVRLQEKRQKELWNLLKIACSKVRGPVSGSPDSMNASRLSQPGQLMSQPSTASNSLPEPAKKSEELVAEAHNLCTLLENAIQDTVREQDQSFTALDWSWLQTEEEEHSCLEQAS

[9] = target: T3, Inhibitor of nuclear factor kappa-B kinase subunit beta (Homo sapiens); conditions: at 1 µM
[10] = target: T4, Inhibitor of nuclear factor kappa-B kinase subunit epsilon (Homo sapiens) (UniProt Q14164); conditions: at 0.1 µM
T4 sequence (whole entry): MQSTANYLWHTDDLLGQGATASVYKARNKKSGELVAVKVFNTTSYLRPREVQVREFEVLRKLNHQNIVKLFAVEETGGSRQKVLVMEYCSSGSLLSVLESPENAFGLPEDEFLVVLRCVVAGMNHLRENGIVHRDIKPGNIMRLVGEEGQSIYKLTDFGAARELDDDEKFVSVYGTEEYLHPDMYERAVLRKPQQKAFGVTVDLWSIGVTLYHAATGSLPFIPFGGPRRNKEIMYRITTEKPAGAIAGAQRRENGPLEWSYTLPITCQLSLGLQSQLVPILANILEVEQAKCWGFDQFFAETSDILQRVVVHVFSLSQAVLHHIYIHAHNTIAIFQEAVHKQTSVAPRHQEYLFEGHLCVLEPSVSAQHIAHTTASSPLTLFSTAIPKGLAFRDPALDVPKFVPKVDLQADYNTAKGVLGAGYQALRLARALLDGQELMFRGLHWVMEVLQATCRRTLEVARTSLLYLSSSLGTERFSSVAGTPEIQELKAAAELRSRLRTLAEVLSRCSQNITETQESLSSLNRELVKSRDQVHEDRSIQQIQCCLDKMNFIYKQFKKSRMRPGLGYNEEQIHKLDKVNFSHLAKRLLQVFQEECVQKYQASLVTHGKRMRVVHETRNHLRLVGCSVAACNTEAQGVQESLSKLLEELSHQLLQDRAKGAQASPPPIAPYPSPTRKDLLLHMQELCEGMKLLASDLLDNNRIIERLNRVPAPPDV

[11] = target: T4, Inhibitor of nuclear factor kappa-B kinase subunit epsilon (Homo sapiens); conditions: at 1 µM
[12] = target: T5, Serine/threonine-protein kinase Nek1 (Homo sapiens) (UniProt Q96PY6); conditions: at 0.1 µM
T5 sequence (whole entry): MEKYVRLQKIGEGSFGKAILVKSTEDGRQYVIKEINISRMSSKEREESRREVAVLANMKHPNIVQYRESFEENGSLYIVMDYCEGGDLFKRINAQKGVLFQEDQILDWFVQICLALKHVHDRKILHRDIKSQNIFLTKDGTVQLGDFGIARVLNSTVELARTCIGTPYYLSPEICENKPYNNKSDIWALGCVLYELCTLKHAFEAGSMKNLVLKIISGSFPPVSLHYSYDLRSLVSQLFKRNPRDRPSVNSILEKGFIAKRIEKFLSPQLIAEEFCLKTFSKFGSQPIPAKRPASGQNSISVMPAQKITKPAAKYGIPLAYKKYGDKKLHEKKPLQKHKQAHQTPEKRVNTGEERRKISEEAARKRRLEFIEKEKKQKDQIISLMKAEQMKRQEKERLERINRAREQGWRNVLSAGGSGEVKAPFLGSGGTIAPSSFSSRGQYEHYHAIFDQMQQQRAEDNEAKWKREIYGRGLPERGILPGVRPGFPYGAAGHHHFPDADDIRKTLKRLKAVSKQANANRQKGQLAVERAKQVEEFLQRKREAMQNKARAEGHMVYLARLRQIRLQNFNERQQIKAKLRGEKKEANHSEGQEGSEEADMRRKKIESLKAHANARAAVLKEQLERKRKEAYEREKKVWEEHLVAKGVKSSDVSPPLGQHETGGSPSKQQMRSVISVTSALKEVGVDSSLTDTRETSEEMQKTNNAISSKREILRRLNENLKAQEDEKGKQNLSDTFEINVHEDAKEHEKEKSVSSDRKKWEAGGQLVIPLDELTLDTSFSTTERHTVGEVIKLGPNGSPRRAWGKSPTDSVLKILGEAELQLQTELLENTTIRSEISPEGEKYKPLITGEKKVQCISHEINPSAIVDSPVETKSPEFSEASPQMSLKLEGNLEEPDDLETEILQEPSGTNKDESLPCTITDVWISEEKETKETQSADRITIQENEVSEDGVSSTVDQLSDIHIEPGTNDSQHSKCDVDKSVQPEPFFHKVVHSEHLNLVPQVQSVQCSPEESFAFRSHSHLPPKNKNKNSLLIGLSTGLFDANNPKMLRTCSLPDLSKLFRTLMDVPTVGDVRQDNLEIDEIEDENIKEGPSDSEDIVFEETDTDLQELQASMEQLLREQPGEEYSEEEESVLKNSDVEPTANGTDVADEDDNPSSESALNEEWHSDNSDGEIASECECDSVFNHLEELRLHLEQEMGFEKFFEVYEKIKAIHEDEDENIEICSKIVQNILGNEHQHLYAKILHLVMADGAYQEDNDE

[13] = target: T5, Serine/threonine-protein kinase Nek1 (Homo sapiens); conditions: at 1 µM
[14] = target: T6, Serine/threonine-protein kinase Nek2 (Homo sapiens) (UniProt P51955); conditions: at 0.1 µM
T6 sequence (whole entry): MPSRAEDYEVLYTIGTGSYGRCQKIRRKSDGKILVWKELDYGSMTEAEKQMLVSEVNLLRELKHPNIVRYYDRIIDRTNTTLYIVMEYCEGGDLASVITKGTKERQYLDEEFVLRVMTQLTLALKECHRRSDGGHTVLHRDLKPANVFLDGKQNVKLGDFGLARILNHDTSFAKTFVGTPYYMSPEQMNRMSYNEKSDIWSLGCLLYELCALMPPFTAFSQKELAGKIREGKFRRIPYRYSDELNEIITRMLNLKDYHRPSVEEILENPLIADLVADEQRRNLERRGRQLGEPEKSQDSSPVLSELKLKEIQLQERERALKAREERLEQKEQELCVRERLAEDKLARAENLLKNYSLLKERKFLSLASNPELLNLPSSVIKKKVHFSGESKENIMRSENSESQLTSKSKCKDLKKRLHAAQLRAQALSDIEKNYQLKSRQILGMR

[15] = target: T6, Serine/threonine-protein kinase Nek2 (Homo sapiens); conditions: at 1 µM
[16] = target: Serine/threonine-protein kinase Nek6 (Homo sapiens) (UniProt Q9HC98); conditions: at 0.1 µM
Serine/threonine-protein kinase Nek6 (Homo sapiens), sequence (Q9HC98 whole entry): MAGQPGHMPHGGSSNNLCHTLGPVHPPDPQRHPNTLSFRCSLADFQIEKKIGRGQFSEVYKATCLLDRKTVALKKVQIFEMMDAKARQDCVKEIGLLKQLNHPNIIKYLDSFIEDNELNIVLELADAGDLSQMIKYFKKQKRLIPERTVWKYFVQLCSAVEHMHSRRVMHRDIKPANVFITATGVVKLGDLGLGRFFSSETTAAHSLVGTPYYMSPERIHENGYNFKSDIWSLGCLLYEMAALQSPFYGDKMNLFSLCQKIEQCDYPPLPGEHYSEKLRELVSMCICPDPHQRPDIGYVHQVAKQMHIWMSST

[17] = target: Serine/threonine-protein kinase Nek6 (Homo sapiens) (UniProt Q9HC98); conditions: at 1 µM
[18] = target: Serine/threonine-protein kinase Nek7 (Homo sapiens) (UniProt Q8TDX7); conditions: at 0.1 µM
Serine/threonine-protein kinase Nek7 (Homo sapiens), sequence (Q8TDX7 whole entry, looked up): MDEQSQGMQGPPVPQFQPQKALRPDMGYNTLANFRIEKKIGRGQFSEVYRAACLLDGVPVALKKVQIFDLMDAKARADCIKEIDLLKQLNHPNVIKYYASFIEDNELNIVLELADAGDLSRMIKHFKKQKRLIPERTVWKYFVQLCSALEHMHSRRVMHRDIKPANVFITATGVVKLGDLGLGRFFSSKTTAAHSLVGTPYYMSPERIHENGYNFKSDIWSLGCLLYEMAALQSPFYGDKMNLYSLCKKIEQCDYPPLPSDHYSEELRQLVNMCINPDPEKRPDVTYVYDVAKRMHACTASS

[19] = target: Serine/threonine-protein kinase Nek7 (Homo sapiens) (UniProt Q8TDX7); conditions: at 1 µM
[20] = target: T7, Serine/threonine-protein kinase Nek9 (Homo sapiens) (UniProt Q8TD19); conditions: at 0.1 µM;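 further: reported value is the mean percent inhibition of NEK9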
T7 sequence (whole entry): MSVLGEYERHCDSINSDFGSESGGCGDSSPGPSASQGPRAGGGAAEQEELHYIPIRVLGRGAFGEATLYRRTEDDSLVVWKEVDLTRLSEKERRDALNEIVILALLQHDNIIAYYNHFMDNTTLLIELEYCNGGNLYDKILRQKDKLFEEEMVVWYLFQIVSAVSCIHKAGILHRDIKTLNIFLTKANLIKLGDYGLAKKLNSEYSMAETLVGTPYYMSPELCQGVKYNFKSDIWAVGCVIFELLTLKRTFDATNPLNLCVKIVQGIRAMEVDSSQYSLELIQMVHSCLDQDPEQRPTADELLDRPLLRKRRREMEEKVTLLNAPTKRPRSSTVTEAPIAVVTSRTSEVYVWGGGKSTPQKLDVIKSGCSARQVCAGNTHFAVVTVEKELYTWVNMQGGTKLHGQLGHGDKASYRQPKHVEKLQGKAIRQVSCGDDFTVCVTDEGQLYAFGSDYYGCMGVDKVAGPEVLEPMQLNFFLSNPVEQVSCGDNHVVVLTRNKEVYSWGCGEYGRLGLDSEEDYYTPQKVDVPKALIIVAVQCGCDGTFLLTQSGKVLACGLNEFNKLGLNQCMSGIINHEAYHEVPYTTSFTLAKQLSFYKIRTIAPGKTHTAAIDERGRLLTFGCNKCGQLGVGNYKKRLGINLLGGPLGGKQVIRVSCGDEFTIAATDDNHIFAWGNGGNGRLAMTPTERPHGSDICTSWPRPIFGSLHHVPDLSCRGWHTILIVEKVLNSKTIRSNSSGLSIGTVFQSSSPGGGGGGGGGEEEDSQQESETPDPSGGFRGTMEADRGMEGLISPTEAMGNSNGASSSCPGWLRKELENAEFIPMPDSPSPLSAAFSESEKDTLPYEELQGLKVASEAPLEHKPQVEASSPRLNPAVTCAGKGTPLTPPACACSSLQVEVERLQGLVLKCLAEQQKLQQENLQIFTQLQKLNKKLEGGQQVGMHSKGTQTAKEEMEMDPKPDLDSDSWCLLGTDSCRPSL

Sphingosine kinase 1 (Homo sapiens), sequence (Q9NYA1 whole entry): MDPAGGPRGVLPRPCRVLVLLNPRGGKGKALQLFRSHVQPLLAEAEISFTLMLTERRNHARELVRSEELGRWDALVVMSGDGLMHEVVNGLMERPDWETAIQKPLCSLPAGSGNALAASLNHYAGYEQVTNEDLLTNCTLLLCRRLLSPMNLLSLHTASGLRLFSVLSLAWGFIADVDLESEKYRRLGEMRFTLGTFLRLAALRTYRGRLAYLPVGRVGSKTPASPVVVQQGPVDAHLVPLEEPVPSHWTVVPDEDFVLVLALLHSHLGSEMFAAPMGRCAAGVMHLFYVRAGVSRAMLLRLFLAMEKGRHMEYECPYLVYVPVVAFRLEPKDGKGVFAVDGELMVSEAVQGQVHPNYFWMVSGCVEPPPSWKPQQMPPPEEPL

| Structure (SMILES) | inhibition [1] | inhibition [2] | inhibition [3] | inhibition [4] | inhibition [5] | inhibition [6] | inhibition [7] | inhibition [8] | inhibition [9] | inhibition [10] | inhibition [11] | inhibition [12] | inhibition [13] | inhibition [14] | inhibition [15] | inhibition [16] | inhibition [17] | inhibition [18] | inhibition [19] | inhibition [20] |
| --- | --- | --- | --- | --- | --- | --- | --- | --- | --- | --- | --- | --- | --- | --- | --- | --- | --- | --- | --- | --- |
| Cc1ccc(C(=O)NC2CC2)cc1-c1ccc2[nH]ncc2c1 | -1.63% | -1.1% | 0.65% | -2.79% | -1.68% | 7.28% | -2.31% | -3.22% | -2.64% | -3.17% | -3.47% | -0.31% | 1.87% | -2.19% | 0.98% | -3.09% | -3.72% | -7.62% | -4.5% | 0.32% |
| COc1ccc2ncnc(Nc3ccc(OCc4ccccc4)cc3)c2c1 | -2.59% | 0.06% | 0.29% | 3.44% | 7.23% | 2.22% | -0.08% | 2.67% | 3.67% | 3.74% | 1.06% | 0.79% | 4.16% | 1.74% | 1.37% | 4.45% | 2.35% | 2.47% | 2.49% | -0.31% |
